# High-throughput results as filed in PubChem.
# In the library only some 1.7% were active in any assay of this set; here they are far more common.
# CHT block = human CHT choline transport inhibition | Q9GZV3 | CHT-expressing cells, membrane potential dye, choline response; hits give low values | B-score at 10 µM | 310,000 compounds, 0.86% hits | AID 488975;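 active = B-score over 3 SD under the library average, and starting fluorescence ratio not unusually high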;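 note: choline stimulus applied at its EC90 after an EC20 pre-addition; B-score computed on integrated fluorescence ratio after choline addition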
# Target sequence (Q9GZV3 whole entry, looked up): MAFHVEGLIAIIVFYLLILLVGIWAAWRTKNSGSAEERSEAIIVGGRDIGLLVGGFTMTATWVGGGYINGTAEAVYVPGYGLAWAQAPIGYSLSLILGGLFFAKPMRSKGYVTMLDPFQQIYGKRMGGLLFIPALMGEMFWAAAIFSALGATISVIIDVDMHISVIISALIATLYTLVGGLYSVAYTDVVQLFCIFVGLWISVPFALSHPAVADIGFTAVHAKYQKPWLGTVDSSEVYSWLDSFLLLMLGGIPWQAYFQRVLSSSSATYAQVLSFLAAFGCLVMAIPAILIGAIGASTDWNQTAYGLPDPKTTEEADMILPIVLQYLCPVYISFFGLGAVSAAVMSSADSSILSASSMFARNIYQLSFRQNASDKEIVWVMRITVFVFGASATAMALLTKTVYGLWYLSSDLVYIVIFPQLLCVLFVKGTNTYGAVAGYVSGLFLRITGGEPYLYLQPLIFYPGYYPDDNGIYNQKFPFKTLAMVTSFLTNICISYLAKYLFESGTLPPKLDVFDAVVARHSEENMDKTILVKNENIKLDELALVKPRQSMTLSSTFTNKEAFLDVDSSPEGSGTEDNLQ
# H9c2 TAG inh = inhibitors of triacylglycerol accumulation; H9c2 cells, Nile Red lipid (TAG) fluorescence; cells loaded with 200 µM oleic acid; inhibition, % at 12.5 µM; 230,000 compounds, 0.66% hits; AID 651582;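 active = pattern-corrected inhibition of lipid staining of at least 50% with the nuclear-stain viability signal not falling by more than 50%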;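 note: 0% = DMSO wells and 100% = triacsin C control wells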
# MIN6 prolif = inducers of beta-cell replication in MIN6 cells. MIN6 cells proliferation, ATPlite luminescence, 48 h; cells starved in 0.2% serum; 100% = growth in 10% serum. proliferation, % at 10 µM. 330,000 compounds, 0.29% hits;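 active = compounds whose signal lies at least 3.5 SD above the mean of all wells on their plate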;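 note: 0% = DMSO-treated cells in low-serum medium and 100% = 10% serum control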
# CHT PAM = allosteric activators of human choline transporter CHT | Q9GZV3 | CHT-expressing cells, membrane potential dye, choline EC20; hits give high values; LV-AA mutant CHT in HEK293 cells | B-score at 10 µM | 310,000 compounds, 0.49% hits | AID 488977;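 active = initial fluorescence not abnormally high and integrated response B-score, plate-corrected, over 3 SD above library mean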
# H9c2 TAG conf = confirmation of triacylglycerol accumulation inhibitors. shares compounds with H9c2 TAG inh. H9c2 lipid accumulation, Nile Red fluorescence; cells loaded with 200 µM oleic acid. inhibition, % at 12.5 µM. 990 compounds, 71% hits. AID 651629;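 active = mean inhibition across replicates of 40% or more; inactive = mean inhibition below 40%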;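 note: plate controls were DMSO only wells for no effect and Triacsin C treated wells for full effect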
# * marks the source's active call; other numbers are inactive results; i = inactive; x = no result given.
SMILES,CHT block,H9c2 TAG inh,MIN6 prolif,CHT PAM,H9c2 TAG conf
Cc1cc(-c2csc(NC(=O)c3ccc(=O)[nH]c3)n2)c(C)n1Cc1ccccc1,i,11.3,-4.0,i,x
CCOC(=O)C1CCCN(C(=O)c2ccc(F)c(C)c2)CC1 (centres undefined),x,-22.1,x,x,x
CN=C1c2cc3cc(OC)ccc3n2CCN1Cc1ccccc1,x,57.3*,x,x,50.8*
CC(C)C[C@H](CO)N(Cc1ccccc1)S(=O)(=O)N(Cc1ccccc1)[C@@H](CO)CC(C)C,x,55.6*,-6.2,x,45.9*
CCCc1[nH]n(-c2ccc([N+](=O)[O-])cc2)c(=O)c1C=NCCc1c[nH]c2ccccc12,i,63.1*,-0.4,i,64.9*
c1ccc(Nc2nc(N3CCNCC3)nc(N3CCOCC3)n2)cc1,i,87.7*,-5.3,i,34.8
C/C(=N/OCC(=O)Nc1ccc(C)cc1C)c1cccs1,i,-14.2,-2.8,i,x
CC(=O)Oc1ccccc1Cn1c(C)c(C(=O)NCCC#N)sc1=O,x,2.8,x,x,x
CC1=C(C(=O)Nc2ccccc2)C2(CCCCC2)C(C#N)=C(SCC(N)=O)N1,i,3.7,-1.2,i,x
COc1ccccc1CC(=O)NC1CCCc2ccccc21 (centres undefined),i,-13.4,0.6,i,x
CCOC(=O)/C(=N\Nc1ccc(Cl)cc1)c1csc(Nc2ccccc2)n1,i,75.4*,-3.1,i,68.8*
O=C(N/N=C/c1ccc(Cl)cc1)c1sccc1OCc1ccc(F)cc1,i,50.4*,-2.8,i,54.3*
COc1ccc(/C=N/NC(=O)CNC(=O)c2ccncc2)cc1,i,x,-4.7,i,x
COc1cc(C2=NOC(C(=O)NCc3cccs3)C2)cc(OC)c1OC (centres undefined),i,52.2*,-4.0,i,62.6*
COc1ccc(-c2cnc3c(NC=O)cc(-c4cccc(NS(C)(=O)=O)c4)cn23)cc1OC,x,64.8*,x,x,58.4*
N#CC1=C(N)Oc2cc(Nc3ccccc3)ccc2C1c1ccncc1 (centres undefined),i,57.0*,-3.2,i,83.3*
Nc1nonc1-n1nnc(C(=O)N/N=C/c2ccc(OCc3ccccc3)cc2)c1CNc1ccccc1,i,x,-7.7,i,x
CCN1C[C@@H]2[C@@H]3C(=O)N(Cc4ccccc4)C(=O)[C@@H]3[C@](CC)(C1=O)N2C(=O)c1ccc(F)cc1,x,14.4,x,x,x
CCn1c(SCc2nc(-c3cccs3)no2)nnc1-c1c[nH]c2ccccc12,i,x,-3.4,i,x
O=C(COc1ccccc1-c1ccccc1)N/N=C/c1cccc2ccccc12,i,63.2*,-3.4,i,36.0
O=C(CCC(=O)N1CCN(Cc2ccc(F)cc2)CC1)Nc1nnc(C(F)(F)F)s1,i,x,-2.6,i,x
O=C(COc1cccc2ccccc12)N/N=C/C=C/c1ccccc1,i,-5.3,-3.6,i,x
COc1ccc(C(=O)Nc2ccc(C(=O)Nc3cccc(C)c3)cc2)cc1,i,56.4*,-5.6,i,38.5
COc1cc(-c2cc(NC=O)c3ncc(-c4cccc(C(=O)N(C)C)c4)n3c2)cc(OC)c1OC,x,58.2*,x,x,71.6*
CC(C)C[C@@H](CNC(=O)OC(C)(C)C)NC(=O)c1nc[nH]c1C(=O)N[C@@H](CC(C)C)C(=O)CNC[C@H](CC(C)C)NC(=O)c1nc[nH]c1C(=O)N[C@@H](Cc1c[nH]c2ccccc12)C(=O)OC(C)(C)C,x,60.1*,-5.5,x,52.5*
SMILES,CHT block,H9c2 TAG inh,MIN6 prolif,CHT PAM,H9c2 TAG conf
COc1cc(C#Cc2c(-c3cncn3C)n(C)c3ccc(-c4cc(OC)c(OC)c(OC)c4)cc23)cc(OC)c1,x,60.7*,-5.1,x,76.5*
CC(C)(C)OC(=O)[C@H](Cc1ccccc1)NC(=O)c1ncn2c1c(=O)[nH]c1ccc(Br)cc12,x,64.8*,x,x,77.0*
O=C1CCCC2=C1C1(CCCC1)N=C(Nc1nc3cc(-c4ccccc4)ccc3o1)N2,x,62.4*,x,x,70.8*
COC(=O)c1ccc(Nc2nc(N3CCOCC3)nc(N3CCOCC3)n2)cc1,i,x,2.0,i,x
CC(=O)OCC(=O)[C@@]12OC3(CCCC3)O[C@@H]1C[C@H]1[C@@H]3CCC4=CC(=O)C=C[C@]4(C)[C@@]3(F)[C@@H](O)C[C@@]12C,i,57.2*,-6.7,i,63.7*
CC(C)Cc1nc2sc3c(NCc4ccco4)ncnc3c2c2c1COC(C)(C)C2,i,53.6*,2.7,i,47.1*
COc1cc(C#Cc2c(-c3cncn3C)n(C)c3ccc(-c4ccc5[nH]ccc5c4)cc23)cc(OC)c1,x,92.6*,-6.4,x,92.0*
O=C(CN1C(=O)S/C(=C\c2ccccc2Cl)C1=O)NCCCn1ccnc1,i,x,-0.3,i,x
O=[N+]([O-])c1ccc(Nc2nc(N3CCOCC3)nc(N3CCOCC3)n2)cc1,i,53.1*,0.5,i,61.0*
CCc1nc2ccc(C(=O)NCc3ccc4c(c3)OCO4)cn2c1N(CCC(C)C)CCN(C)C,x,72.9*,x,x,29.9
CCOc1ccccc1NC(=O)N1CCCC1C(=O)Nc1ccc(-n2cnnn2)c(C)c1 (centres undefined),i,55.9*,0.2,i,39.2
COc1ccc(C(=O)NNC(=O)Cc2ccc(-c3ccccc3)cc2)cc1OC,i,57.2*,-2.4,i,36.2
Oc1ccccc1C1CC(c2cccs2)=NC(c2cccc(Br)c2)N1 (centres undefined),i,-6.6,-6.4,i,x
OC(c1cccnc1)c1nc(-c2cccc(F)c2)cs1 (centres undefined),x,7.9,x,x,x
CCCCCc1cc(=O)oc2c(C(CCN(CC)CC)c3ccc(N(C)C)cc3)c(OC)cc(OC)c12 (centres undefined),i,71.9*,-9.1,i,60.5*
Cc1nc2sc3c(NCc4ccco4)ncnc3c2c2c1COC(C)(C)C2,i,x,0.5,i,x
CSC1=NC(C(Cl)(Cl)Cl)N=C(c2ccc(C)cc2)N1 (centres undefined),i,56.0*,-2.4,i,50.0*
CCCCNc1c(-c2ccc(-c3ccc(C(C)=O)cc3)c(OC)c2)nc2cc(C)ccn12,x,58.0*,-6.2,x,41.2*
CCOc1cc(C(c2c(O)nc(SC)[nH]c2=O)c2c(O)nc(SC)[nH]c2=O)ccc1O,i,-11.2,-0.2,i,x
CCOC(=O)N1CCN(C(=O)CCCCCn2c(=S)[nH]c3ccsc3c2=O)CC1,i,-2.0,-1.3,i,x
CCC(=O)NC(Nc1sc2c(c1C(=O)OC)CCCC2)(C(F)(F)F)C(F)(F)F,i,51.3*,-3.4,i,25.9
CC1=C(C(=O)Nc2ccccc2)C(c2ccncc2)C(C#N)=C(SCC(=O)NC(C)C)N1 (centres undefined),i,-5.1,-0.5,i,x
